M1 ag = human M1 muscarinic receptor agonism; P11229; CHO-K1 hM1, Fluo-8 calcium fluorescence, agonist mode; 0% DMSO, 100% acetylcholine EC100; activation, % at 3 µM; hit rate 0.33% among 360,000;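 active = activation above the run's mean compound activation plus 3 SD, cut at about 16% in these data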;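 also: peak over basal fluorescence ratio within a 140 s kinetic read after compound addition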
Target sequence (P11229 whole entry, looked up): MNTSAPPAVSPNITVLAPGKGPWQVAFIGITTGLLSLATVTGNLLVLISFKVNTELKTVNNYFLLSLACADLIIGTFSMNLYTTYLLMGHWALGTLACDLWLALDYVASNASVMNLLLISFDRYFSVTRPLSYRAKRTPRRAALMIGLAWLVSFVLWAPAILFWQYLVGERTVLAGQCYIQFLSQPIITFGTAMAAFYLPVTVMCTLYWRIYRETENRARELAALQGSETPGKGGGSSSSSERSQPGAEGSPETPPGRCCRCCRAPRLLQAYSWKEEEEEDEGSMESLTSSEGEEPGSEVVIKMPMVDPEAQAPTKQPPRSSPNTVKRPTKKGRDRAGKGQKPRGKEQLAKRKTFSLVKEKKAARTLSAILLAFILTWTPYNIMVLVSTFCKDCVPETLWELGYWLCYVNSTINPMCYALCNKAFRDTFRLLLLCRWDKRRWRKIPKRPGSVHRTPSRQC
CHO-K1 Ca antag = counter-screen for M1 antagonists: effect in parental CHO-K1 cells; AID 602250; hit rate 0.6% among 360,000; inhibition, % at 3 µM; ATP-induced calcium, Fluo-8 fluorescence;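 active = inhibition above a per-plate cutoff, the plate's mean sample inhibition plus 3 SD, cut at about 24% in these data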;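 also: 0% = DMSO plus EC80 ATP and 100% = DMSO alone without ATP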
M1 ag parental = counter-screen for M1 agonists: effect in parental CHO-K1 cells; Fluo-8 calcium fluorescence; scaled to maximal ATP response, vehicle zero; activation, % at 3 µM; hit rate 0.48% among 360,000; in the data active = activation above about 15%;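 also: untransfected CHO-K1 host cells lacking M1 receptor as counterscreen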
CHRM1 PAM = potentiates human M1 receptor response to acetylcholine. CHO-K1 hM1, Fluo-8 calcium fluorescence, ACh EC20; 0% = ACh EC20, 100% = maximal ACh. activation, % at 3 µM. P11229. AID 588819. hit rate 0.088% among 360,000; in the data active = activation above about 19%, passing the limit was not always enough
M1 PAM parental = M1 PAM counterscreen hit in parental CHO-K1 cells; hit rate 0.02% among 360,000; AID 602247; activation, % at 3 µM; ATP EC20, Fluo-8 calcium fluorescence; 0% at ATP EC20, 100% at ATP max;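 active = activation above the run cutoff, the mean activation of all test compounds plus 3 SD, cut at about 40% in these data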;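 also: peak over basal fluorescence ratio in a 140 s read after ATP addition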
M1 antag = human CHRM1 antagonism. P11229. CHO-K1 hM1, Fluo-8 calcium fluorescence, ACh EC80 antagonist. inhibition, % at 3 µM. hit rate 1.3% among 360,000. AID 588852;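 active = percent inhibition above its own plate's cutoff, namely the mean of that plate's compound wells plus 3 SD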;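 also: peak over basal fluorescence ratio during 140 s after agonist addition; 0% = ACh EC80 plus DMSO and 100% = DMSO alone without agonist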
The depositor's hits bear a star. Hits are enriched below; roughly 2.3% of the tested compounds scored in any of these assays.

SMILES | M1 ag | CHO-K1 Ca antag | M1 ag parental | CHRM1 PAM | M1 PAM parental | M1 antag
COc1ccc(C(=O)NC(C)CCc2ccccc2)cc1[N+](=O)[O-] (centres undefined) | -6 | -3 | 2 | -2 | 3 | 3
Cc1cc([N+](=O)[O-])ccc1NCc1ccc2c(c1)OCCO2 | -1 | -6 | 2 | 15 | 12 | -21
COc1ccc(NC(=O)CCN2CCN(S(=O)(=O)c3ccc(C(C)C)cc3)CC2)cc1 | 3 | -38 | 18* | 5 | 21 | -6
CCC(C)(C)C1CCC2(CC1)NC(=O)N(CC(=O)N(C)Cc1ccc(OC(F)F)cc1)C2=O (centres undefined) | 0 | -10 | 0 | 1 | 8 | 0
O=C(NCC1CCCO1)Nc1ccc(Cl)cc1 (centres undefined) | -3 | -3 | 1 | 8 | 18 | -12
Cc1cccc(N2CCN(C(=O)c3ccc(NS(=O)(=O)c4c(C)noc4C)cc3)CC2)c1C | -3 | 2 | 0 | 1 | 7 | -2
CCOc1ccc(S(=O)(=O)c2ccc(C)cc2)c2c1no[n+]2[O-] | 3 | -10 | 7 | 2 | 10 | -19
C[C@H](CO)N1C[C@H](C)[C@@H](CN(C)S(=O)(=O)c2ccccc2)OCc2cn(nn2)CCCC1=O | -8 | 15 | 4 | -13 | 6 | 24*
CCCCNc1c(-c2cccc(-c3cc(C(C)=O)cs3)c2)nc2ccc(C)cn12 | -6 | -7 | 5 | -18 | 11 | 37*
CCOC(=O)c1c(C)n(C)c2cc(-c3ccc(C)cc3)c(O)cc12 | -4 | 28* | 0 | -4 | -16 | 3
COCC(=O)N(C)C[C@H]1Oc2ncc(Br)cc2C(=O)N([C@@H](C)CO)C[C@H]1C | -3 | -11 | 2 | 4 | 22 | -10
C=CCN(c1ccccc1)S(=O)(=O)c1ccc(Cl)c(C(=O)OCC(=O)c2[nH]c(C)c(C(C)=O)c2C)c1 | -7 | 29* | 4 | -19 | -9 | 31*
Cc1ccc2c(cnn2C(=O)CCCC(=O)NC(C)c2ccccc2)c1 (centres undefined) | -6 | -8 | 0 | 1 | 19 | -7
O=C(NCC1CCCO1)C(C(=O)c1ccc(F)cc1)n1ccccc1=O (centres undefined) | -3 | 31* | 0 | -6 | -7 | 6
COC(=O)c1ccc(C2C(C(C)=O)=C(C)Nc3ncnn32)cc1 (centres undefined) | -11 | -13 | 1 | -32 | 11 | 102*
O=C(NC1CCCC1)c1noc2c1CCCCC2 | -4 | -5 | 0 | -19 | 11 | 37*
O=C(CSc1nnc(-c2cccnc2)n1CCN1CCCCC1)Nc1cccc(Cl)c1 | -3 | -1 | 0 | 6 | 3 | 6
CC(C[N+](C)(C)C)OC(=O)C1(c2ccccc2)CCCC1 (centres undefined) | -5 | -11 | 1 | -26 | 17 | 93*
CCOC(=O)C1=CCC(c2ccc(C#N)cc2)N(S(=O)(=O)c2ccc(C)cc2)C1 (centres undefined) | -7 | 7 | 1 | -12 | 13 | 12
N#Cc1ccccc1Cn1cc(/C=C/[N+](=O)[O-])c2ccccc21 | 4 | -1 | 3 | 8 | 18 | 50*
O=C1CC(Sc2nnc(-c3ccccc3)o2)C(=O)N1c1ccccc1 (centres undefined) | 1 | 4 | 1 | 11 | 8 | -15
COc1ccc2c(c1)c(C(C)=O)c(C)n2C | 4 | 3 | 19* | 7 | 14 | -5
CC(C)Oc1ccc(/C(O)=C2/C(=O)C(=O)N(CCN3CCNCC3)C2c2cccc([N+](=O)[O-])c2)cc1 (centres undefined) | -2 | -8 | 0 | 13 | 7 | -28
O=C(NCCOc1ccc(F)cc1)C1CCC(=O)N(Cc2ccc(Cl)cc2)C1 (centres undefined) | -3 | -8 | 1 | 2 | 14 | -16
COc1ccc(CC(=O)Nc2ccc(-c3ccc4nnc(C)n4n3)cc2)cc1OC | 0 | -10 | 0 | 1 | 6 | -1
SMILES | M1 ag | CHO-K1 Ca antag | M1 ag parental | CHRM1 PAM | M1 PAM parental | M1 antag
CN(C)C(CNC(=O)c1ccc(NC(=O)CC#N)cc1)c1ccccc1 (centres undefined) | -8 | -5 | 0 | -20 | -5 | 30*
CCN(CC)CCOC(=O)C1(c2ccc([N+](=O)[O-])cc2)CCCC1 | -5 | -6 | 0 | -26 | 8 | 96*
C[C@@]12C(=O)Nc3ccc(Cl)cc3C(=O)N1[C@H]1c3cc(Cl)ccc3OC[C@@H]1[C@@H]2c1ccccc1 | -5 | 1 | 0 | -11 | -23 | 18
CCN(CC(=O)N1CCCC1)S(=O)(=O)c1cc(C)ccc1OC | -1 | -3 | 1 | 9 | 16 | -9
CCc1nc2ccc(C(=O)N3CCCC(C(N)=O)C3)cn2c1N(C)Cc1ccc(OC)cc1 (centres undefined) | -10 | 3 | 0 | -24 | 2 | 39*
COc1ccccc1CN(Cc1nc2ccccc2c(=O)[nH]1)S(=O)(=O)c1ccc2ccccc2c1 | -7 | -2 | 2 | -25 | -11 | 43*
CC(C)(CO)[C@@H](O)C(=O)NCCC(=O)O | -1 | -10 | 0 | -1 | 21 | -30
C[N+](C)(C)CCCCCC[N+](C)(C)C | 1 | 2 | 2 | 6 | 18 | -33
Cc1ccc(C(=O)N(Cc2nnc(-c3ccccc3Cl)o2)C2CC2)o1 | -7 | -7 | 1 | 4 | 10 | -12
CC(=O)N1CCN(c2ccc(NC(=S)NC(=O)COc3ccc(C(C)(C)C)cc3)cc2)CC1 | 0 | 23 | 10 | -9 | 2 | 26
Cc1cc(N2CCOCC2)nc(NCc2ccccc2)n1 | -3 | 4 | 16* | -23 | -9 | 21
Cc1ccc(-c2nc(CS(=O)CC(=O)NCc3ccccc3)c(C)o2)cc1 (centres undefined) | 5 | -20 | 0 | 24* | 23 | -15
Cn1cc(S(=O)(=O)NCc2ccc(Cl)cc2)c(=O)n(C)c1=O | 0 | -8 | 1 | 5 | 20 | 0
O=C1OC(c2ccccc2)=N/C1=C/c1cccc(OC(=O)c2cccs2)c1 | -2 | 43* | 2 | 2 | 7 | -15
c1ccc(COc2ccc(CNCc3cccnc3)cc2)cc1 | -12 | -8 | 3 | -32 | 24 | 31*
CSc1ccc(CN(C)C(=O)C(c2ccccc2)c2ccccc2)cc1 | -7 | -1 | 1 | -6 | 19 | 20
CC1(C(=O)NC2CCCCC2)CCC(=O)N1CCOc1ccccc1 (centres undefined) | -4 | 11 | 0 | 2 | -2 | 7
CC(=O)Nc1ccc(NC(=O)Nc2cccc(Cl)c2)cc1 | -1 | -6 | 2 | 10 | 7 | -12
Cn1nc(C(C)(C)C)cc1C(=O)NCc1cc(F)cc2c1OCOC2 | 6 | 31* | 15* | -4 | -14 | 41*
CCOC(=O)c1ccccc1Cc1nc2ccccc2c(=O)[nH]1 | -8 | -2 | 0 | -26 | 11 | 98*
CCSc1nc2c(c(=O)n(C)c(=O)n2C)n1Cc1ccc(Cl)cc1 | -4 | -15 | 1 | -3 | 22 | -6
Cc1ccc(C(=O)NCCSc2c(C)[nH]c3ccccc23)cc1[N+](=O)[O-] | -4 | 5 | 5 | -15 | -3 | 14

Assay outcomes deposited in PubChem BioAssay by The Scripps Research Institute Molecular Screening Center.
